# HepG2 tox – counter-screen for TGF-b inhibitors: cytotoxicity in HepG2 cells | HepG2 CAGA-GFP viability, ATP luminescence, 18 h | 0.76% of 410,000 active | AID 588856 | Potency, µM (top dose mostly 46.1 µM), inactives show at the highest dose activity change, negative = cytotoxicity, usual class: cytotoxic
#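 HepG2 CAGA-GFP cells (1000/well, DMEM with 1% FBS) received compound, then TGF-beta at 500 pg/mL final, and were incubated 18 hours at 37 degrees C. Viability was read by CellTiter-Glo luminescence. Media-only wells were set as complete cell-killing and DMSO as no toxicity.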
# TGFb SMAD3 inh – inhibitors of TGF-b signaling; 1.2% of 410,000 active; Potency, µM (highest dose often 46.1 µM), inactives show at the highest dose activity, negative = inhibition, actives largely listed as inhibitors; HepG2 CAGA-GFP TGF-b/SMAD3 reporter, GFP fluorescence, 18 h; TGF-beta stimulated, 500 pg/mL final; also: % is scaled to controls: 0 for no effect and ±100 for the full control effect; nearly all actives have a fitted effect of over 65% in size
#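 Inhibition was scored as loss of TGF-beta-induced (500 pg/mL final, 18 hours, 37 degrees C) GFP in HEPG2 cells carrying a CAGA-GFP reporter, in DMEM with 1% FBS. Well GFP was summed per cell; Activity was normalised to unstimulated and stimulated DMSO wells, then concentration-response fitting.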
# S2 tox – reduces viability in counter-screen for ATXN expression inhibitors; S2 cells (HEK-293 line with an ATXN2-luciferase reporter) viability, CellTiter-Fluor protease fluorescence, 24 h; Potency, µM (series often up to 56.7 µM), usual class: cytotoxic; 0.49% of 400,000 active; also: nearly all actives have a fitted effect of over 40% in size
# ATXN2 expr inh – reduces ATXN2 reporter expression in HEK-293 cells | 0.72% of 360,000 active | HEK-293 ATXN2-luciferase reporter, luminescence, 24 h | Potency, µM (doses to about 57 µM), inactives show top-dose activity change, negative = inhibition, actives largely listed as inhibitors; also: % is scaled to controls: 0 for no effect and ±100 for the full control effect; nearly all actives have a fitted effect of over 55% in size
#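 qHTS (up to 57 uM final) was run with 24 h compound exposure of reporter cells at 37 °C. Each well was multiplexed: SteadyGlo luminescence measured ATXN2-luciferase expression after a fluorogenic Gly-Phe-AFC viability readout (25 uM final).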
# Starred values were filed as active, the others as inactive; i = inactive; ? = inconclusive; . = not tested or not shown; ! = not confirmed by another sample. Compounds with a hit are over-represented: about 2.3% of the library has one in this group of screens. Calls follow the shape of the dose curve; as a rule, active = well fitted curve in the direction sought with a large enough effect; inconclusive = small, poorly fitted or top-dose-only effect, or another doubt; inactive = no such curve, though single readings can be large; an effect the other way counts as inactive or inconclusive. Potency is read from the fitted curve at half-maximal effect.
SMILES,HepG2 tox,TGFb SMAD3 inh,S2 tox,ATXN2 expr inh
CC(C)OCc1cc(CN2CCN(c3cccc(C(F)(F)F)c3)CC2)c(O)c2ncccc12,-53%,1.6µM*,.,.
Cc1ccc(-c2cc(C(=O)N/N=C/c3c(C)nn(-c4ccccc4)c3C)n[nH]2)s1,-31%,13µM*,?,.
CCCCOc1cccc(C(=O)Nc2ccc(NC(=O)c3cccs3)cc2)c1,-45%,-22%,18µM*,?
O=C(NCCc1nnc2n1CCN(Cc1c(F)cccc1F)CC2)c1ccco1,.,.,i,.
Cc1ccc(C)c(N2CCN(C(=O)CCc3c(C)nn(-c4ccc(N5CCCC5)nn4)c3C)CC2)c1,-36%,13µM*,.,.
CCCCCC(=O)O[C@]1(C(C)=O)CC[C@H]2[C@@H]3CCC4=CC(=O)CC[C@]4(C)[C@H]3CC[C@@]21C,-37%,?,35µM*!,28µM*!
N=c1n(CC(=O)c2ccc(Br)cc2)c2ccccc2n1Cc1ccccc1,-99%,16µM*,.,?
Cc1cc2c(c(C)c1Br)C(c1ccc3c(c1)OCO3)CC(=O)O2 (centres undefined),-89%,20µM*,i,-7%
Cc1cc(C(=O)CCl)c(C)n1CCc1ccc(F)cc1,-72%,?,.,?
COc1cc2c(NC3CCN(C(C)C)CC3)nc(N3CCCN(C)CC3)nc2cc1OCCCN(C)C,-8%,10µM*,.,.
Cn1nnc2c(NCc3ccco3)ncnc21,-27%,-2%,.,.
COC(=O)[C@@H]1CCCN1C(=O)c1c(OC)cc(=O)n2c1CCN(Cc1ccc3c(c1)CCO3)CC2,.,.,i,.
Nc1ccccc1NC(=O)c1ccc(CNc2nccc(-c3cccnc3)n2)cc1,.,.,.,69%
CC(C)CC1C(=O)N(Cc2cn(CCC3OCCCO3)nn2)CCS(=O)(=O)N1Cc1ccc(-c2ccc(Cl)c(Cl)c2)cc1 (centres undefined),-56%,?,32µM*,?
CCOC(=O)C1=C(CN(CC)Cc2ccccc2)NC(=O)NC1c1ccc(OC(C)C)cc1 (centres undefined),-32%,14µM*,?,?
Cc1cc2ccccc2cc1C(=O)c1ccccc1,-8%,16%,i,8%
Cc1cc(N/N=C/c2ccc(F)cc2)nc(-n2nc(C)cc2C)n1,-5%,?,i,0%
CN(C)c1ccc(/C=C/c2ccnc3ccccc23)cc1O,-50%,98%,.,.
N/C(=N\OC(=O)/C=C/c1ccccc1Cl)c1ccccn1,1%,-3%,i,16µM*
CC1CCN(S(=O)(=O)c2ccc3nc(Nc4ccc(C#N)cc4)ccc3c2)CC1,-31%,10µM*,?,0%
COc1cc(OC)c(OC)cc1CN1CCC(n2cc(C(=O)N3CCCCC3)nn2)CC1,.,.,i,.
CCCCn1c(SCC(=O)Nc2cc(C)on2)nc2ccccc2c1=O,4µM*,-54%,i,-25%
O=C(NCCN1Cc2ccccc2OC(c2ccccc2F)C1)c1cncs1 (centres undefined),.,.,i,.
Cc1ccc2c(c1)CN(CCNC(=O)c1ccc3nc(C)[nH]c3c1)CC(C)O2 (centres undefined),.,.,i,.
O=C(N/N=C/c1ccccc1O)c1cccc(C(F)(F)F)c1,-52%,?,?,3.2µM*
SMILES,HepG2 tox,TGFb SMAD3 inh,S2 tox,ATXN2 expr inh
CCCN(CCC)S(=O)(=O)c1ccc(Cl)c([N+](=O)[O-])c1,-23%,?,24µM*,?
COc1ccc(C2CC(=O)N(Cc3ccc(F)cc3)c3ccccc3S2)cc1 (centres undefined),-43%,16µM*,?,?
CC(C)(C)CC(C)(C)N=C1Nc2cc(Cl)c(Cl)cc2NC12C[C@H]1CCC(=O)N3CC[C@@H](C2)[C@@H]13 (some centres undefined),13µM*,11µM*,.,?
COc1cccc(C2NC(c3cccc(OC)c3O)C(C)C(=O)C2C)c1O (centres undefined),-7%,23%,i,?
COc1ccc2nc(NC(=O)c3nc(S(=O)(=O)Cc4ccccc4)ncc3Cl)sc2c1,10µM*,7.9µM*,.,.
O=C(Nc1ccc2ccccc2c1)c1nc(S(=O)(=O)Cc2ccccc2F)ncc1Cl,-62%,?,.,.
CCCCCCCC/C=C\CCCCCCCC(=O)OC[C@@H](O)[C@H]1OC[C@H](O)[C@H]1O,.,.,i,.
COc1ccc(-c2nc(CSCC(=O)N3CCN(c4cccc(C)c4C)CC3)c(C)o2)cc1OC,-38%,-27%,32µM*,?
CCC(=O)Nc1sc2c(c1C#N)CCC2,-66%,15%,i,-13%
CCC(=O)N(C1=C(NC)C(=O)c2ccccc2C1=O)C(C)C,-71%,?,?,.
CN(C)c1ccc(C=C2C(=O)c3ccccc3C2=O)cc1,-12%,-2%,.,.
C=CCn1c(Sc2ncc([N+](=O)[O-])s2)n[nH]c1=O,-105%,3.5µM*,30µM*,?
CCN(c1cccc(C)c1)S(=O)(=O)c1cc(CN2C(=O)c3cccnc3C2=O)ccc1OC,11µM*,2%,i,2%
CCC1CN(CCNC(=O)c2ccc3c(c2)OCO3)Cc2cc(OC)ccc2O1 (centres undefined),.,.,i,.
Cc1cccc(OCC(=O)Nc2ccc3c(c2)nc(CCN2CCN(c4ccccn4)CC2)n3C)c1,-9%,-29%,?,14µM*
COc1ccc(C(C)(O)c2nc(-c3cccc(C(C)C)c3)cs2)cc1 (centres undefined),20µM*,?,i,?
Cc1ccc(-c2nc(CS(=O)(=O)CC(=O)N3CCN(c4ccccc4)CC3)c(C)o2)cc1,-29%,11µM*,.,.
CCN(CC)CCCNC1=C(Cl)C(=O)c2ccccc2C1=O,3.2µM*,4.5µM*,24µM*,?
CC#CCC(C)[C@H](O)/C=C/[C@@H]1[C@H]2C/C(=C/CCCC(=O)O)C[C@H]2C[C@H]1O (some centres undefined),.,.,i,.
COc1ccc(C2CC(O)(c3ccccc3)Oc3cc(OC)ccc32)cc1 (centres undefined),13µM*!,18µM*,?,-18%
CC(=O)c1sc(NC(=O)CCS(=O)(=O)c2ccccc2)nc1C,-78%,18µM*,?,?
COc1ccc(C2NCCc3c2[nH]c2ccccc32)cc1COc1ccc(F)cc1 (centres undefined),11µM*,?,32µM*,28µM*
Cc1cc2ccccn2c1C(=O)c1cccc([N+](=O)[O-])c1,2%,-3%,i,.
Cc1ccc(N2CCN(C(=O)C3CCCN(c4ncnc5c4nc4n5CCCCC4)C3)CC2)c(C)c1 (centres undefined),-12%,-6%,i,.
Cc1[nH]n(-c2ccc(Br)cc2)c(=O)c1/C=N/NC(=O)c1ccccc1,-42%,3.5µM*,i,.
SMILES,HepG2 tox,TGFb SMAD3 inh,S2 tox,ATXN2 expr inh
O=C1N/C(=N\N=C\c2cccnc2)SC1Cc1ccc(SC(F)F)cc1 (centres undefined),9%,-8%,?,13µM*
CCOC(=O)N1C/C(=C\c2ccccc2)C(=O)/C(=C/c2ccccc2)C1,-45%,2µM*,?,.
C[C@H](CO)N1C[C@H](C)[C@@H](CN(C)Cc2ccc(Cl)c(Cl)c2)Oc2c(NC(=O)CCC(F)(F)F)cccc2C1=O,-92%,13µM*,?,?
COc1cccc(/C=N/Nc2cc(-n3nc(C)cc3-c3ccccc3)ncn2)c1O,-61%,?,?,?
CC(=O)N(Cc1ccc2c(c1)OCO2)Cc1cc2ccc(C)cc2nc1-c1cccc(C)c1,.,.,i,.
CC(=O)Nc1ccc(/C=C/c2ccncc2)cc1,0%,9%,.,.
COc1ccc2c(c1)CCc1cnc(-n3ncc(C(=O)NCCCN4CCOCC4)c3C)nc1-2,.,.,i,.
Cc1cccc(Nc2nc(N)c([N+](=O)[O-])c(NCc3ccccc3)n2)c1,22µM*,?,i,-25%
CC(Nc1oc(-c2ccc(COc3ccccc3)o2)nc1C#N)c1ccccc1 (centres undefined),11µM*,?,?,?
O=C(Nc1ccc([N+](=O)[O-])cc1)Nc1nc(-c2ccc(Cl)s2)cs1,10µM*,?,14µM*,7.9µM*

# High-throughput results as filed in PubChem BioAssay.
